Assay results published in PubChem BioAssay AID434970 (Sanford-Burnham Center for Chemical Genomics, 2010).
Out of some 11,000 compounds screened, about 310 (2.8%) were called active. Rule as the data show it: active = activity change below about -85%; inactive = the rest. The sample as a whole holds a higher share of actives than the screen did.

What follows are compounds tested on intestinal alkaline phosphatase [Mus musculus] (assay: activators of mouse IAP, confirmation, biochemical, luminescence, single concentration (AID 434970)). Conditions: purified mouse IAP, CDP-Star luminescence, 30 min, at 10 µM; activation factor: measured here: IAP activation factor, stronger effect = higher value; activity change, negative = activation: stronger effect = lower value.

| SMILES | activation factor | activity change, negative = activation |
| --- | --- | --- |
| Cc1ccc(CNC(=O)c2ccc(NC(=O)CCS(=O)(=O)c3cccs3)cc2)cc1 | 0.978 | 2.15% (inactive) |
| CSc1cccc(NC(=O)Nc2nc3c(C)cccc3s2)c1 | 1.45 | -45% (inactive) |
| CCCN1Cc2cc(OC)ccc2-c2ccccc2S1(=O)=O | 1.13 | -13.1% (inactive) |
| C[C@H](CO)N1C[C@H](C)[C@H](CN(C)Cc2ccc(Oc3ccccc3)cc2)Oc2ccc(NC(=O)Nc3cccc4ccccc34)cc2CC1=O | 2.03 | -103% (active) |
| C[C@H]1CN([C@@H](C)CO)C(=O)c2cc(NC(=O)NC3CCCCC3)ccc2O[C@H]1CN(C)C(=O)Nc1ccc(C(F)(F)F)cc1 | 1.58 | -58.1% (inactive) |
| CCOC(=O)c1c(-c2ccccc2)csc1NC(=O)COc1ccc2c(C)cc(=O)oc2c1 | 0.967 | 3.3% (inactive) |
| COc1cccc(-c2csc(N3CCN(C(=O)Nc4ccc(F)cc4)CC3)n2)c1 | 1.33 | -32.7% (inactive) |
| CC(NC(=O)Nc1ccc(Cl)cc1)c1ccccc1 (centres undefined) | 2.11 | -111% (active) |
| COc1ccccc1/C=C/CN1CCC(n2nccc2NC(=O)CCc2ccccc2)CC1 | 2.21 | -121% (active) |
| Cc1cc(C)cc(NC(=O)NCC2CCN(Cc3cc(C)ccc3C)CC2)c1 | 2.32 | -132% (active) |
| Cc1noc(C)c1COC(=O)C1COc2ccccc2O1 (centres undefined) | 1.08 | -8.15% (inactive) |
| CC1CCCN(C(=O)C2(NC(=O)Nc3cccc(F)c3)CCCCC2)C1 (centres undefined) | 1.81 | -81.1% (inactive) |
| FC(F)(F)c1cccc(NC(=S)NCC2COc3ccccc3O2)c1 (centres undefined) | 1.43 | -42.8% (inactive) |
| Cc1oc(-c2ccc3c(c2)OCCO3)cc1C(=O)NC(CCC(=O)O)C(=O)O (centres undefined) | 0.95 | 5.05% (inactive) |
| O=C1c2cccc3c(N4CCCCC4)ccc(c23)C(=O)N1CCO | 1.18 | -17.9% (inactive) |
| Cc1noc(-c2ccccc2)c1NC(=O)Nc1ccc(Cl)cc1 | 1.7 | -70.2% (inactive) |
| COc1cc2oc(=O)cc(-c3ccc(-c4ccc(C)cc4)cc3)c2c(OC)c1OC | 0.934 | 6.55% (inactive) |
| Cc1ccc(CNC(=O)Nc2ccc3c(c2)N(C)C(=O)CS3)cc1 | 1.78 | -78% (inactive) |
| Cc1cc(N2CCN(C)CC2)nc2ccc(NC(=O)c3ccc4c(c3)OCO4)cc12 | 1.03 | -2.9% (inactive) |
| Cc1ccccc1-c1cc(C(=O)NCc2cccc(Br)c2)n(CC2CC(c3cccnc3)=NO2)n1 (centres undefined) | 1.56 | -55.5% (inactive) |
| CC(Sc1ccc(Cl)cc1)C(=O)Nc1ccc(S(=O)(=O)N2CCOCC2)cc1 (centres undefined) | 1.07 | -7.35% (inactive) |
| CC1N(O)C(C)(C)C(c2ccccc2)=[N+]1[O-] (centres undefined) | 1.08 | -7.85% (inactive) |
| Cc1cc[n+](CCC(=O)O)c2ccccc12 | 0.901 | 9.85% (inactive) |
| COC(=O)[C@@]1(C)[C@H]2C(=O)N(C)C(=O)[C@H]2[C@H]2CN=C(SCc3ccc(Cl)cc3)N21 | 1.1 | -9.6% (inactive) |
| COc1ccc(NC(=O)Nc2ccc3c(c2)C(=O)N([C@H](C)CO)C[C@H](C)[C@@H](CN(C)C(=O)Nc2ccc(C(F)(F)F)cc2)O3)cc1 | 1.69 | -68.8% (inactive) |
| CC(NC(=O)CCSc1nc(-c2ccc3c(c2)OCO3)cc(C(F)(F)F)n1)c1ccccc1 (centres undefined) | 0.978 | 2.2% (inactive) |

| SMILES | activation factor | activity change, negative = activation |
| --- | --- | --- |
| O=C(Nc1cccn(Cc2ccccc2)c1=O)NC1CCCCC1 | 0.945 | 5.5% (inactive) |
| CC(=O)NC1CC2CCCC(C1)N2C(=O)Nc1ccc(Cl)c(C(F)(F)F)c1 (centres undefined) | 1.13 | -13% (inactive) |
| Cc1ccc(C(=O)Nc2nncs2)cc1S(=O)(=O)N1CCOCC1 | 0.927 | 7.35% (inactive) |
| Cc1cccc(C)c1NC(=O)CS(=O)CC(=O)NC1CCCc2ccccc21 (centres undefined) | 1.11 | -11.2% (inactive) |
| FC(F)Oc1ccc(NC(=S)NC2CCSc3ccccc32)cc1 (centres undefined) | 2.75 | -175% (active) |
| CCN(CC)S(=O)(=O)c1cccc(NC(=O)c2cc3ccccc3o2)c1 | 0.883 | 11.7% (inactive) |
| Cc1ccc(C)c(CN2CCC(CNC(=O)Nc3cccc(Cl)c3C)CC2)c1 | 2.47 | -147% (active) |
| COc1ccccc1[C@H]1C(c2ccc(F)cc2)=NN(c2ccccc2)[C@@H]1CO | 1.49 | -48.9% (inactive) |
| O=C(NCc1ccc2c(c1)OCO2)c1cccnc1 | 1.13 | -13% (inactive) |
| CC(=O)Nc1cccc(NC(=O)Nc2ccc(C)c(Cl)c2)c1 | 1.9 | -89.6% (inactive) |
| CCC(=O)N1c2ccccc2NC2=C(C(=O)CCC2)C1c1ccc(N(C)C)cc1 (centres undefined) | 1.18 | -18.3% (inactive) |
| COc1cccc(CN(CC(=O)NC2CCCC2)C(=O)Cn2nnc(-c3cccs3)n2)c1 | 1.07 | -7.3% (inactive) |
| CCCCN1CCc2c([nH]c3c(C)cccc23)C1=O | 1.06 | -6.35% (inactive) |
| COc1ccc(-n2ncc3c(=O)n(CC(=O)N4c5ccccc5CC4C)cnc32)cc1 (centres undefined) | 1 | -0.2% (inactive) |
| Cc1ccc(C)c(CN2CCC(CNC(=O)Nc3ccc(Cl)cc3)CC2)c1 | 2.23 | -123% (active) |
| C#CCOCCOCCOCCNc1nc(N2CCN(C(=O)[C@H](Cc3cc4ccccc4[nH]3)n3cc([C@@H](N)C(C)CC)nn3)CC2)nc(N2CCN(C(=O)[C@H](Cc3cc4ccccc4[nH]3)n3cc([C@@H](N)Cc4ccc(O)cc4)nn3)CC2)n1 (some centres undefined) | 1.43 | -42.8% (inactive) |
| CCc1cc(Cn2nc(-c3ccccc3)cc2C(=O)NCc2ccc(C)cc2)on1 | 1.7 | -69.7% (inactive) |
| COc1cccc(NC(=O)COC(=O)c2cc(S(=O)(=O)N3CCOCC3)ccc2C)c1 | 0.964 | 3.65% (inactive) |
| COCCCNC(=O)C[C@H]1C[C@H](C(=O)N2CCCCC2)[C@@]2(CCc3ccccc3)c3[nH]c4ccc(Cl)cc4c3CCN2C1=O | 1.2 | -19.7% (inactive) |
| COc1ccc(C2CC(c3ccccc3Br)=NN2c2ccc(S(N)(=O)=O)cc2)cc1 (centres undefined) | 1.27 | -26.8% (inactive) |
| COCCC(=O)N(Cc1ccc2c(c1)OCO2)C(C(=O)NC1CCCCC1)c1ccncc1 (centres undefined) | 0.912 | 8.8% (inactive) |
| CN(c1cccc(NC(=O)Nc2cccc(Cl)c2)c1)S(C)(=O)=O | 2.47 | -147% (active) |
| Cc1ccc(NC(=O)C2CCCNC2=O)nc1 (centres undefined) | 0.929 | 7.05% (inactive) |
| O=C1NC2(CCCCC2)C(=O)N1c1ccccc1 | 1.08 | -7.85% (inactive) |
| COc1ccccc1C(=O)N1CCN=C1SC | 0.943 | 5.75% (inactive) |
| CCn1cc(CN2CCC(C(=O)Nc3cccc(-c4cccc(Cl)c4)c3)CC2)c(C)n1 | 4.96 | -396% (active) |
